The first experiment has as its target SOHLH2. Briefly: pooled miR-30 sensor sort-seq; sequence = guide strand. The note with it: shRNA.
Consider TTGATGGAACTCTCACAGCTTC, for which the sensor-assay potency score (higher = more potent) was -0.632.

Sequence TAAGATGTCTATTTTTGCCTGG yielded a sensor-assay potency score (higher = more potent) of 0.389.

Sequence TATGTTTGCAAATAGTTTCTGT showed a sensor-assay potency score (higher = more potent) of 0.299.

As to TTCGCTGTAGGACCTCTGCAGG, the sensor-assay potency score (higher = more potent) is -0.848.

TTTGATATTAGGTCTTTGGGTG had a sensor-assay potency score (higher = more potent) of -0.0455.

Regarding TTTGAGGGACATGTTGTCCAGT, the sensor-assay potency score (higher = more potent) is -0.779.

In a further experiment the target is SORCS2. The experiment is described as above. The note with it: shRNA.
As to TTTCCTTTTGAACTTGTAGAGG, the sensor-assay potency score (higher = more potent) is -1.02.

In turn, TAGACTTACACTAACATCCCTG had a sensor-assay potency score (higher = more potent) of 0.646.

The sequence TTCTTCTTTATATTCCACCAGC gave a sensor-assay potency score (higher = more potent) of -0.916.

TAGAAATTGTCGATGACGGTGG returned a sensor-assay potency score (higher = more potent) of 0.449.

Sequence TTACTCAACAAGGAGCGGGTGC yielded a sensor-assay potency score (higher = more potent) of -0.482.

TTTTACTCAACAAGGAGCGGGT displayed a sensor-assay potency score (higher = more potent) of -0.478.

TAGAGCTTGCTCTCCTTTGTGT displayed a sensor-assay potency score (higher = more potent) of 0.276.

The sequence TTGAGGACAACTTGTAGGGTGG returned a sensor-assay potency score (higher = more potent) of -0.426.

Turning to AAAGAAGATGTAATCGTCCTGC, the sensor-assay potency score (higher = more potent) stood at 0.216.

Regarding TATTCCTATAGACTTACACTAA, the sensor-assay potency score (higher = more potent) was -0.686.

Regarding TTTGGTCACTCGCTCTTGCAGA, the sensor-assay potency score (higher = more potent) is -0.75.

Sequence TTCTTTATATTCCACCAGCTGT registered a sensor-assay potency score (higher = more potent) of -1.25.

A further experiment has as its target SOX21. The description is as above. The note with it: shRNA.
Consider ATGAACAGAGTGATAGTCGGAT, for which the sensor-assay potency score (higher = more potent) is 0.0793.

Consider TAATCTTCGATAAAATTGCGAT, for which the sensor-assay potency score (higher = more potent) was -0.606.

As for TTCTATGTACATACAAACCGGG, the sensor-assay potency score (higher = more potent) was -0.494.

The sequence TTAACTTTGATATTCGCTCAAA gave a sensor-assay potency score (higher = more potent) of -0.537.

TCTATGTACATACAAACCGGGC displayed a sensor-assay potency score (higher = more potent) of -1.15.

The sequence TTGAGTCTAAAGTCGACTCAAA had a sensor-assay potency score (higher = more potent) of -1.13.

The sequence TAGTAGTTTGTTGTTGTTGTTT had a sensor-assay potency score (higher = more potent) of -0.802.

In the case of TTAAATTAGAAGGTCACACTAG, the sensor-assay potency score (higher = more potent) stood at 0.0223.

In turn, TAAATTAGAAGGTCACACTAGA displayed a sensor-assay potency score (higher = more potent) of 0.55.

In turn, TTTGAGTCTAAAGTCGACTCAA had a sensor-assay potency score (higher = more potent) of 0.154.

For the sequence TTAATCTTCGATAAAATTGCGA, the sensor-assay potency score (higher = more potent) was -0.173.

In another experiment the target is SPAM1. The description is as above. The note with it: shRNA.
On to TCTATCTTTGTAACTTGCCTTC, for which the sensor-assay potency score (higher = more potent) is -0.492.

With TAACAATGAACATTGTGGCAGA, the sensor-assay potency score (higher = more potent) was -0.131.

TTGAATAGCAAAATTATCTGGG: the sensor-assay potency score (higher = more potent) came out at 0.668.

The sequence TTGAGGTTCTTCTGTCTCCATG had a sensor-assay potency score (higher = more potent) of -1.06.

In turn, TTTTCCTTATACACACTCCTTG gave a sensor-assay potency score (higher = more potent) of -0.634.

For TAATTGTCTAGGAGCAAGCAAG, the sensor-assay potency score (higher = more potent) was -1.53.

Take TTTCCTTATACACACTCCTTGC: the sensor-assay potency score (higher = more potent) was -0.862.

TATTGTAACACCTTGCCCGGTG returned a sensor-assay potency score (higher = more potent) of -0.194.

In turn, TTTATTTCTACATTGAAGCAAC registered a sensor-assay potency score (higher = more potent) of -0.796.

With ATACTAACAATGAACATTGTGG, the sensor-assay potency score (higher = more potent) was -0.0586.

In the case of TTTCATTCCACAACCAGCTGAG, the sensor-assay potency score (higher = more potent) turned out to be 0.0511.

Values taken from the OligoGym collection.
Further: reference of the scale not given here.
